Laboratory results as given in PubChem BioAssay AID1626 (SRMLSC, 2009).
Out of some 220,000 compounds screened, about 2,000 (0.91%) were called active. Another 2% or so got no clear call; they are omitted. Not all results are given here. Results with a measured potency or affinity are listed apart. A number with no mark means an inactive call. Cut-off read from the data, not from the text of the source: inconclusive = inhibition above about 80% without an active follow-up result; inactive = below that; test concentration not stated here.

Test: M. tuberculosis H37Rv growth inhibitors, H37Rv strain (AID 1626);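 note: bacteria incubated seven days before Alamar blue readout; 0% = bacteria only wells and 100% = bacteria with antibiotic wells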
Details: hits give high values, concentration not given here

Structure (SMILES) | inhibition [%]
COc1ccc(-n2c(O)c(C(C)=NCCCn3ccnc3)c(=O)[nH]c2=O)cc1 | -3.9
O=C(Nc1ccc(NC(=S)NC(=O)c2cccs2)cc1)c1ccco1 | -2.57
O=C(OCC(=O)N(C1CCCCC1)C1CCCCC1)c1ccco1 | -7.12
CCc1[nH]nc2c1C1(CCOC1C)C(C#N)=C(N)O2 (centres undefined) | -2.61
CCCn1c(Sc2nc3c(c(=O)[nH]c(=O)n3C)n2CCC)nc2c1c(=O)[nH]c(=O)n2C | 3.31
Cn1c(=O)[nH]c(=O)c2c1nc([N+](=O)[O-])n2Cc1ccccc1 | 72.1
CC(C(=O)c1ccccc1)N1C(=O)c2ccccc2C1=O (centres undefined) | -3.22
N#Cc1cccnc1N1CCC(C(N)=O)CC1 | -8.98
O=C(N/N=C/c1ccc2c(c1)OCO2)C(=O)Nc1ccc2ccccc2c1 | 1.96
O=c1c2ccccc2nc(-c2ccc(Cl)cc2Cl)n1O | 1.38
CSc1ccccc1NC(=O)c1ccc(C)o1 | -1.2
COc1ccc2c(c1)Sc1ccccc1N2CCN(C)C | 2.43
CN(C)CCCN1c2ccccc2Sc2ccccc21 | -4.11
O=c1[nH]c2cccnc2c2ccsc12 | -1.93
Cc1ccc(/C=N/N2CCN(c3ccncc3S(=O)(=O)N3CCCCC3)CC2)cc1 | 7.81
Cc1cc2c(s1)CCCCC(=O)N2 | -2.34
O=C1CCCc2sc3c(c2N1)CCCCC3 | -8.7
Cc1cc(C(=O)NC(Cc2ccccc2)C(=O)O)c(C)o1 (centres undefined) | 1.76
O=C(CNC(=S)N(CCCN1CCOCC1)Cc1cccs1)NCCN1CCOCC1 | 5.22
NC(=O)CN1C(=O)C2C3c4ccccc4C(c4ccccc43)C2C1=O (centres undefined) | 2.42
CCNc1nc(NCC)nc(N/N=C/c2cc(OC)c(OC)c(OC)c2)n1 | -2.94
Cc1[nH]n(-c2ccccc2)c(=O)c1-c1ccccc1 | -7.21
Cc1cc(-c2c(C)[nH]n(-c3ccc(Cl)cc3)c2=O)n[nH]1 | 65.3
CCOC(=O)C1=C(O)/C(=C/c2ccc(OCC(=O)O)c(OC)c2)SC1=Nc1ccc(OC)cc1 | 17.4

Structure (SMILES) | inhibition [%]
CCOc1ccc(Nc2nc(N3CCCC3)nc(N3CCN(c4ccc(OC)cc4)CC3)n2)cc1 | -4.38
COc1ccc(N2CCN(c3nc(Nc4ccc(C)c(F)c4)nc(N4CCCC4)n3)CC2)cc1 | 1.07
CC(C)(C)Nc1nc(N2CCCC2)nc(N2CCCC2)n1 | 14.2
CCNc1nc(N2CCCC2)nc(N2CCCC2)n1 | 1.64
O=C(NC(=S)NCCSc1ccccc1)c1cccnc1 | 4.56
COc1ccc(S(=O)(=O)NC2CCCCC2)cc1-n1cnnn1 | -10.3
Fc1cccc(Cl)c1/C=N/Nc1ccccn1 | 3.42
COc1ccc(Cn2c(O)c(/C=N/NC(=O)c3ccccc3)c(=O)[nH]c2=O)cc1 | -2.76
O=c1[nH]c(=O)n(Cc2ccccc2Cl)c(O)c1C=Nc1ccc(F)cc1 | 3.81
Cn1c(O)c(/C=C2/C=CC=N2)c(=O)[nH]c1=O | 1.64
C=CCn1c(O)c(/C=C2/C=CC=N2)c(=O)[nH]c1=O | 49
O=C(NC1CCCCC1)N1CCCc2ccccc21 | -7.82
Cc1ccc(CC2C(=O)N(CC(=O)O)C(=O)C2C)cc1 (centres undefined) | -14.9
CCCCNC(=O)Nc1ccccn1 | -6.21
O=C(Nc1ccccn1)C(=O)Nc1ccccn1 | -5
CC(O)Cc1cn([C@@H](CCCCNC(=O)OC(C)(C)C)C(=O)N2CCN(C(=O)OC(C)(C)C)CC2)nn1 (some centres undefined) | -10.7
CO/C=C/C#CC1(O)CCN(C)CC1 | -1.81
O=C(NCC1CCCO1)c1cc(C(=O)c2ccc(Cl)cc2Cl)c[nH]1 (centres undefined) | 2.36
COCCCNC(=S)Nc1ccc(C)cc1 | -3.56
COc1cc(OC)c2c(C)cc(=O)oc2c1C(CCN1CCOCC1)c1ccc(N(C)C)cc1 (centres undefined) | -12.1
CCCCCc1cc(=O)oc2c(C(CCN3CCN(c4ccccc4)CC3)c3ccc(N(C)C)cc3)c(OC)cc(OC)c12 (centres undefined) | 12.8
COc1cc(OC)c2ccc(=O)oc2c1C(CCN1CCCC1)c1ccc(N(C)C)cc1 (centres undefined) | -8.24
COc1ccc(C(CCN2CCCC(C)C2)c2c(OC)cc(OC)c3c2OC(=O)CC3c2cc(OC)c(OC)c(OC)c2)cc1 (centres undefined) | -7.36
COc1ccc(C(CCN2CCCC(C)C2)c2c(OC)cc(OC)c3c(C)cc(=O)oc23)cc1 (centres undefined) | 1.05

Structure (SMILES) | inhibition [%]
CCCCCc1cc(=O)oc2c(C(CCN3CCN(c4ccccc4)CC3)c3ccc4c(c3)OCO4)c(OC)cc(OC)c12 (centres undefined) | 22.5
COc1ccc(C(CCN2CCOCC2)c2c(OC)cc(OC)c3c(C)cc(=O)oc23)cc1 (centres undefined) | -3.23
COc1cc(OC)c2ccc(=O)oc2c1C(CCN1CCCC(C)C1)c1ccc(N(C)C)cc1 (centres undefined) | -10.1
N/C(=N/OC(=O)c1ccccc1F)c1nonc1N | 1.17
S=C(NCC1CCCO1)N1CCN(Cc2ccccc2Cl)CC1 (centres undefined) | -6.51
CCOC(=O)c1cnn(CCOC(=O)c2ccccc2F)c1NC(=O)c1ccccc1F | -4.26
Clc1ccc(-c2c(C3=NCCCN3)nnn2-c2ccc(Cl)cc2)cc1 | 2.74
Cc1cc(=O)[nH]c(SCc2nc3ccccc3n2Cc2ccccc2)n1 | -7.65
Cc1ccc(C(=O)Cn2nnc(-c3cccs3)n2)cc1 | -5.53
CCN1CCN(Cc2ccc(NC(=O)c3ccc(C)c(NC(=O)N4CCNC4=O)c3)cc2C(F)(F)F)CC1 | -4.19
CCN1CCN(Cc2ccc(NC(=O)c3ccc(C)c(NC(=O)c4nccn4C)c3)cc2C(F)(F)F)CC1 | 2
CCN1CCN(Cc2ccc(NC(=O)c3ccc(C)c(NC(=O)c4ccno4)c3)cc2C(F)(F)F)CC1 | 1.48
CCN1CCN(Cc2ccc(NC(=O)c3ccc(C)c(NC(=O)c4cccc5[nH]ccc45)c3)cc2C(F)(F)F)CC1 | -5.49
Cc1ccc(S(=O)(=O)N2CCOCC2)cc1NC(=O)CN1CCC(Cc2ccccc2)CC1 | 9.42
Cc1cc(C(=O)OCC(=O)N2CC(C)CC(C)C2)c(C)o1 (centres undefined) | -6.8
COc1cc2ccccc2cc1C(=O)OCC(=O)N1CCOCC1 | -12.6
COc1cccc(C(=O)OCC(=O)c2c[nH]c3ccccc23)c1O | 7.28
CC1CCN(C(=O)COC(=O)c2cc(Cl)cc(Cl)c2N)CC1 | -13.4
CC1CC(C)CN(C(=O)COC(=O)c2ccc[nH]c2=O)C1 (centres undefined) | -10
CC(=O)OCC(=O)c1c[nH]c2ccccc12 | -1.25
CCOC(=O)c1c(C)[nH]c(C)c1C(=O)COC(=O)c1cc2ccccc2cc1O | -1.14
CC(C)(C)C(=O)COC(=O)c1ccccc1O | 10.3
COc1ccccc1C/C(N)=N/OC(=O)c1ccc(C)c([N+](=O)[O-])c1 | 3.93
Cc1nnc(SCC(=O)N2CCN(S(=O)(=O)c3ccc(Cl)cc3)CC2)[nH]c1=O | -6.4

Structure (SMILES) | inhibition [%]
COc1ccc(C(=O)CSc2nnc(NC(=O)C3CC(=O)N(c4ccccc4C)C3)s2)cc1 (centres undefined) | 2.7
O=C(Nc1c(-c2cccs2)nc2ccccn12)c1ccc2ccccc2c1 | 0.95
CCC(CC)C(=O)Nc1cccc(-c2nc3ccccc3o2)c1 | 0.04
CCN(CC)C(=O)CC(c1ccccc1)c1ccco1 (centres undefined) | -14.2
Cc1cc(C)nc(N(C#N)CCOc2ccc(Cl)cc2)n1 | -4.66
Cn1c(=O)c2c(nc(SCCN3CCCCC3)n2Cc2ccccc2)n(C)c1=O | -2.51
CC(C)C(NC(=O)c1ccccc1F)C(=O)Nc1ccc2c(c1)OCO2 (centres undefined) | 1.73
CN(C)C(=O)/C(=C\c1cccc(Oc2ccccc2)c1)NC(=O)c1ccccc1 | 4.22
C/C(=N\NC(=O)c1cc(-c2cccnc2)nc2ccccc12)c1ccccc1O | 2.39
CCC1CCCCN1C(=O)COC(=O)c1n[nH]c2ccccc12 (centres undefined) | -3.06
O=C(COC(=O)c1cc(Br)ccc1Cl)NC1CC1 | 26.2
Cc1cc(C(=O)OCC(=O)N2CCCC2)c2ccccc2n1 | -17.2
O=C(OCC(=O)N1CCCCC1)c1ccccc1SCC(=O)N1CCCCC1 | 9.57
CCC1CCCCN1C(=O)CCCOc1ccccc1 (centres undefined) | -1.7
O=C(COc1ccc(Cl)cc1)OCC(=O)N1CCCC1 | 0.56
O=C(OCC(=O)N1CCCC1)c1cc(Br)ccc1Cl | 7.39
O=C(COc1ccc(Cl)cc1)OCC(=O)N1CCCCCC1 | 7.95
O=C(CNS(=O)(=O)c1ccccc1)Nc1ccc2c(c1)OCO2 | 0.17
O=C(Nc1ccccc1C(=O)N1CCNCC1)c1ccco1 | -1.36
CC1CCc2nn(CC(=O)Nc3c(F)cc(F)cc3Br)cc2C1 (centres undefined) | 0.73
Cc1cc(C(=O)N2CCCC(C(=O)c3cccc(C(F)(F)F)c3)C2)nc(C)n1 (centres undefined) | -11
COc1ccc(Cl)cc1-c1csc(N)n1 | -2.91
